# PMC7862700, “An all-to-all approach to the identification of sequence-specific readers for epigenetic DNA modifications on cytosine”
# Tests used:
# Assay in all cases: DAPPL (digital affinity profiling via proximity ligation, sequencing); 10 mM Tris-HCl pH 7.5, 50 mM NaCl, 1 mM DTT, 4% glycerol, room temperature, 30 min; GST-TFs on glutathione beads, 16-mer random dsDNA library, 0.1% formaldehyde crosslink after washing; high values mean tight binding
# FLI1 = molecular target: T1, FLI1 (Homo sapiens, UniProt Q01543 1-452); details: protein: recombinant; tags: N-terminal GST; dsDNA, one strand shown
# T1 sequence: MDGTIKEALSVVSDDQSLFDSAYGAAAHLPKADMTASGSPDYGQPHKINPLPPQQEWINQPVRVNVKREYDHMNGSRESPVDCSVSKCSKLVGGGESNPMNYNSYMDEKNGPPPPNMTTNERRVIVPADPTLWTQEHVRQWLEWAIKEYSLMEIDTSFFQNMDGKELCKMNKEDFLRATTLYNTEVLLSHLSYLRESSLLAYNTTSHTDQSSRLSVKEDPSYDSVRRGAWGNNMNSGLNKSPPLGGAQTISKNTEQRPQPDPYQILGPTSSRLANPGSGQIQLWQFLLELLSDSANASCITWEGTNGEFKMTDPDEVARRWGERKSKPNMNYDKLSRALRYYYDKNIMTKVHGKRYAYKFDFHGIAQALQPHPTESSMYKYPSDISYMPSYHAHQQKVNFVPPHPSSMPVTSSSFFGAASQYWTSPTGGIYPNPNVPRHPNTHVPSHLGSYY
# In short: (§1)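 The binding signal reported is, for every hexamer, its read frequency for a factor over its read frequency for the tag-only sample. Reads came from pools of yeast-expressed, GST-fused human transcription factors on glutathione beads, barcoded with DNA and mixed with that sample, which were incubated with 200 nmole of a random double-stranded 16-mer DNA library in Tris/NaCl/DTT/glycerol buffer at room temperature for 30 min. After washing, the pools were crosslinked with 0.1% formaldehyde, proximity-ligated with BsaI/T4 ligase for 1 h at 37 °C, PCR-amplified and sequenced on an Illumina NextSeq500.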
# ELK1 = molecular target: T2, ELK1 (Homo sapiens, UniProt P19419 1-428); details: protein: recombinant; tags: N-terminal GST; dsDNA, one strand shown
# T2 sequence: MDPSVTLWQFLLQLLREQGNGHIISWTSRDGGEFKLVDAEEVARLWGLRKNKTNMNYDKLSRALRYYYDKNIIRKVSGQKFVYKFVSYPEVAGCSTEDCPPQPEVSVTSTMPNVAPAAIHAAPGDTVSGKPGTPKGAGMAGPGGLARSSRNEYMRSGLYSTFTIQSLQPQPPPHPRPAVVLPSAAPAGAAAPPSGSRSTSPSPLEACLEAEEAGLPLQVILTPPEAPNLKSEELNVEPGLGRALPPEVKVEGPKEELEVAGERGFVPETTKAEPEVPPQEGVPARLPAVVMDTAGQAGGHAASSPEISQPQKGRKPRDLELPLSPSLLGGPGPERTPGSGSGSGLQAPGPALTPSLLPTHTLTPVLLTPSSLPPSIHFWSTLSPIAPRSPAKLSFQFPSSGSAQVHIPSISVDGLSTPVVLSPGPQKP
# In short: as §1
# GABPA = molecular target: T3, GABPA (Homo sapiens, UniProt Q06546 1-454); details: protein: recombinant; tags: N-terminal GST; dsDNA, one strand shown
# T3 sequence: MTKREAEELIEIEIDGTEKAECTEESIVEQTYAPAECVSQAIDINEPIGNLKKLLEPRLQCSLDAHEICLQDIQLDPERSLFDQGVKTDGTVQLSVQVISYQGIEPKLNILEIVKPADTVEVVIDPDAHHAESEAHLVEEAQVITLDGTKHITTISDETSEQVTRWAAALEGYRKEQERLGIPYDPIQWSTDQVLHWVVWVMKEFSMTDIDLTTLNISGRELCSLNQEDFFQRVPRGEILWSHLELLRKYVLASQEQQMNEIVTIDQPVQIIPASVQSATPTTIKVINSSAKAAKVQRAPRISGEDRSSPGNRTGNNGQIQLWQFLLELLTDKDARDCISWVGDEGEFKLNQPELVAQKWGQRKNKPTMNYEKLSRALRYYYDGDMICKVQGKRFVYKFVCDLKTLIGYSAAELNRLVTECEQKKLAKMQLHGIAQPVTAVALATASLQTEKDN
# In short: as §1
# ERG = molecular target: T4, ERG (Homo sapiens, UniProt P11308 1-479); details: protein: recombinant; tags: N-terminal GST; dsDNA, one strand shown
# T4 sequence: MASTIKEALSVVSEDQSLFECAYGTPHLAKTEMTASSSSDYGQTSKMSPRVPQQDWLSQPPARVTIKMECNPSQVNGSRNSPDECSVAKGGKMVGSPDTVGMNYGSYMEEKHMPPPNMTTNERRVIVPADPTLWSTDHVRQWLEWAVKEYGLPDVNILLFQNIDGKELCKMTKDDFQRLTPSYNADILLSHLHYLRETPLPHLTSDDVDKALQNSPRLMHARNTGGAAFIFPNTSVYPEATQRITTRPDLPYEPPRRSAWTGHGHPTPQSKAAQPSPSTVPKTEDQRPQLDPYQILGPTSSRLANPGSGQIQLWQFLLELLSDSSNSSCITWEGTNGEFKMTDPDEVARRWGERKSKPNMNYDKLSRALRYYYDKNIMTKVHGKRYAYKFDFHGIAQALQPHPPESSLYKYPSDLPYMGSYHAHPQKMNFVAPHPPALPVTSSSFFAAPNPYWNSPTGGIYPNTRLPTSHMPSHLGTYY
# In short: as §1
# ELF1 = ELF1 (Homo sapiens, UniProt P32519 1-619); details: protein: recombinant; tags: N-terminal GST; dsDNA, one strand shown
# ELF1, sequence (P32519 whole entry): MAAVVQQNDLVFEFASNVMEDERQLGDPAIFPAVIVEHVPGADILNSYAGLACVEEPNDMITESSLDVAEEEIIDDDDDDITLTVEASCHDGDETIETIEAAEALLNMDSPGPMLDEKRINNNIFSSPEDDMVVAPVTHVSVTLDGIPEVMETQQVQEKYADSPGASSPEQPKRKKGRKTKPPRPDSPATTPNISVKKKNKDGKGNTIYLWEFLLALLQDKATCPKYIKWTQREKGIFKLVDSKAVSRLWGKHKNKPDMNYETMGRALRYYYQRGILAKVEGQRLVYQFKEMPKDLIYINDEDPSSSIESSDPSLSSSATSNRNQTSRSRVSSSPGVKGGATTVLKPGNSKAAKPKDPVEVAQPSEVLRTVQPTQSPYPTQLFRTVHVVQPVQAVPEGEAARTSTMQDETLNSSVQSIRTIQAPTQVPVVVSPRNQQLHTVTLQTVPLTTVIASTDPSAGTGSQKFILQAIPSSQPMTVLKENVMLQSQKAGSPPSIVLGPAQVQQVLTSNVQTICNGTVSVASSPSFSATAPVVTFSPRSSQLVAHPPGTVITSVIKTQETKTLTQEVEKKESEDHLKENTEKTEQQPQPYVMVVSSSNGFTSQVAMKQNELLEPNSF
# In short: as §1
# EHF = molecular target: T5, EHF (Homo sapiens, UniProt Q9NZC4 1-300); details: protein: recombinant; tags: N-terminal GST; dsDNA, one strand shown
# T5 sequence: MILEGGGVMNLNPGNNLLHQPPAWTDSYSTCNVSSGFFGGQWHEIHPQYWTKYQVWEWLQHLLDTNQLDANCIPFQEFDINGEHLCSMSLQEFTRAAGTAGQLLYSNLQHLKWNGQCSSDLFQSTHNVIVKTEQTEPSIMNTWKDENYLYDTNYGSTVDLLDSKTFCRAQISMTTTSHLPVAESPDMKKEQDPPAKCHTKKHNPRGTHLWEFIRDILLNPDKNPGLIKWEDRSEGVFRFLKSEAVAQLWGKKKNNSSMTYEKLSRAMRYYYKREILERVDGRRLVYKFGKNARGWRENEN
# In short: as §1
# SPI1 = SPI1 (Homo sapiens, UniProt P17947 1-270); details: protein: recombinant; tags: N-terminal GST; dsDNA, one strand shown
# In short: as §1
# SPIB = SPIB (Homo sapiens, UniProt Q01892 1-262); details: protein: recombinant; tags: N-terminal GST; dsDNA, one strand shown
# SPIB, sequence (Q01892 whole entry): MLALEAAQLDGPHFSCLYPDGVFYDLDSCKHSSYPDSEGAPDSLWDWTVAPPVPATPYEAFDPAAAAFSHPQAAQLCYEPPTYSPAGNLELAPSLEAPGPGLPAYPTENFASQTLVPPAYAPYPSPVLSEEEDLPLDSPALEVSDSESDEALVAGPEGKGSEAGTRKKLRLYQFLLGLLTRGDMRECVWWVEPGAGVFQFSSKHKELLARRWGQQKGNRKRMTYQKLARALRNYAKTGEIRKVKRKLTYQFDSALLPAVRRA
# In short: as §1
# ELK3 = molecular target: T6, ELK3 (Homo sapiens, UniProt P41970 1-407); details: protein: recombinant; tags: N-terminal GST; dsDNA, one strand shown
# T6 sequence: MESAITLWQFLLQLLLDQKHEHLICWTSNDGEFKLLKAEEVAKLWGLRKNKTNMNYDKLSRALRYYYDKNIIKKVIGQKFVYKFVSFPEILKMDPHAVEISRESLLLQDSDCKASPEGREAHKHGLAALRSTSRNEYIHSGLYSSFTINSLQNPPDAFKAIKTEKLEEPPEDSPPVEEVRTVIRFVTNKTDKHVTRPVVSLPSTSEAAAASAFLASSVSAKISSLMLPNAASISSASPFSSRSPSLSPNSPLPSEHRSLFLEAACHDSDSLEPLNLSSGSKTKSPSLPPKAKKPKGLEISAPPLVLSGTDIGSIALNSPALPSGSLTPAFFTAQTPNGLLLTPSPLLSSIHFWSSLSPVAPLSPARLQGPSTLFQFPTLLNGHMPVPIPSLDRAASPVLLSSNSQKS
# In short: as §1
# FEV = molecular target: T7, FEV (Homo sapiens, UniProt Q99581 1-238); details: protein: recombinant; tags: N-terminal GST; dsDNA, one strand shown
# T7 sequence: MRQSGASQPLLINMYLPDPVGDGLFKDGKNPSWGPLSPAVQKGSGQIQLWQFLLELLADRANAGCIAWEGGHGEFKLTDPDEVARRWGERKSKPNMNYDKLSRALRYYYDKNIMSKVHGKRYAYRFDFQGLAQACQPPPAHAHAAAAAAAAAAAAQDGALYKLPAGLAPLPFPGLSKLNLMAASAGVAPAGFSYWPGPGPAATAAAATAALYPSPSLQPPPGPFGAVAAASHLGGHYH
# In short: as §1
# ETV5 = ETV5 (Homo sapiens, UniProt P41161 1-510); details: protein: recombinant; tags: N-terminal GST; dsDNA, one strand shown
# ETV5, sequence (P41161 whole entry): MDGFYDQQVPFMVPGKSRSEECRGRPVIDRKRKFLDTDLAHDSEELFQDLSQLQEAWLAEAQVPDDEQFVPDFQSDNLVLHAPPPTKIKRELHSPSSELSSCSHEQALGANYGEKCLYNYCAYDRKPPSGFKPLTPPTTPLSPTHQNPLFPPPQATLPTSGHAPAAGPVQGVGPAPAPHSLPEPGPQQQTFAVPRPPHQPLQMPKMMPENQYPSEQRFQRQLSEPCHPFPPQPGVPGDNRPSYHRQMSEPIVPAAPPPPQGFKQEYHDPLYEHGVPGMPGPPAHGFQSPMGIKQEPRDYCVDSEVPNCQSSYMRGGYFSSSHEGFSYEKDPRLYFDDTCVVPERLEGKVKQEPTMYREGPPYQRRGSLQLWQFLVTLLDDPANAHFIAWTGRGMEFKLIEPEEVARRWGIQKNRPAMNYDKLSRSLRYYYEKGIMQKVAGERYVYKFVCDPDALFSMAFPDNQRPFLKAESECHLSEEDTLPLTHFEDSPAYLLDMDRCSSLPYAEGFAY
# In short: as §1
# HSF1 = HSF1 (Homo sapiens, UniProt Q00613 1-529); details: protein: recombinant; tags: N-terminal GST; chain copies: 3; dsDNA, one strand shown
# HSF1, sequence (Q00613 whole entry): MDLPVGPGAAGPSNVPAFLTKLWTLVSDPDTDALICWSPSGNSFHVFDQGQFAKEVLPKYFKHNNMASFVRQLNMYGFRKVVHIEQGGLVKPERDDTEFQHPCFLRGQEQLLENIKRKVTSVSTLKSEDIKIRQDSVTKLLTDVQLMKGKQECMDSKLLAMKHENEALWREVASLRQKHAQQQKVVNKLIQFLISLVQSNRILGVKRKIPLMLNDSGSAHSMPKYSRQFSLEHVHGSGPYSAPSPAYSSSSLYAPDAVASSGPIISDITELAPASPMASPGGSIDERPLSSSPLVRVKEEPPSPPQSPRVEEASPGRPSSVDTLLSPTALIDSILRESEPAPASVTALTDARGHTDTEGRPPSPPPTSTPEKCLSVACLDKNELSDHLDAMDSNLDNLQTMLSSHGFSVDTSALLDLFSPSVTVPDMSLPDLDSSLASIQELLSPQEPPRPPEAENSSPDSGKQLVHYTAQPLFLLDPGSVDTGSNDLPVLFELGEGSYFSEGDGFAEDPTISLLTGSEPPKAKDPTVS
# In short: as §1
# SPIC = molecular target: T8, SPIC (Homo sapiens, UniProt Q8N5J4 1-248); details: protein: recombinant; tags: N-terminal GST; dsDNA, one strand shown
# T8 sequence: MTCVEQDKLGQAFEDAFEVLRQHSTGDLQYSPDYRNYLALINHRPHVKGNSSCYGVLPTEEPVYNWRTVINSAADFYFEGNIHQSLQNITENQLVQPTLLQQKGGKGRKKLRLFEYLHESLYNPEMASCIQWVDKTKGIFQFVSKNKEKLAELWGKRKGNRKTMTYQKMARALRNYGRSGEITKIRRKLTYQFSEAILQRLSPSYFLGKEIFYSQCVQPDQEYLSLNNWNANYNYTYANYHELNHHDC
# In short: as §1
# ELF4 = ELF4 (Homo sapiens, UniProt Q99607 1-663); details: protein: recombinant; tags: N-terminal GST; dsDNA, one strand shown
# ELF4, sequence (Q99607 whole entry): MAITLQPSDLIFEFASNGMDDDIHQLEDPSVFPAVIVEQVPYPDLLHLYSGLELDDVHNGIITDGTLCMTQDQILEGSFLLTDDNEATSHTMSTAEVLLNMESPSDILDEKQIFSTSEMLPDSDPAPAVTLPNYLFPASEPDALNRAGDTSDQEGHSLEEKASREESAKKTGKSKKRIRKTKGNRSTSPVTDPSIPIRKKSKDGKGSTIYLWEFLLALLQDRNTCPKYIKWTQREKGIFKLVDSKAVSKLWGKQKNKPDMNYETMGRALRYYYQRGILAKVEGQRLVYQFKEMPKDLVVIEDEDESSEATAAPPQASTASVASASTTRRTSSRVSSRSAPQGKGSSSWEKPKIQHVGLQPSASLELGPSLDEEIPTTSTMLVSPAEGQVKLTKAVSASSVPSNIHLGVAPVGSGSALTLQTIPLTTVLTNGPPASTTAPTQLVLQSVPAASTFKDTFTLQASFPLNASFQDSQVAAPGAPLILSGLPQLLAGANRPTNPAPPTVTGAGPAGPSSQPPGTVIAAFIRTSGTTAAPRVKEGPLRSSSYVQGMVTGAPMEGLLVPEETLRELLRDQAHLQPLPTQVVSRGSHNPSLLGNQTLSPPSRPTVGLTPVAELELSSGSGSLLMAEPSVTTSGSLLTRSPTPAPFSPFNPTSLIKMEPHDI
# In short: as §1
# ELK4 = molecular target: T9, ELK4 (Homo sapiens, UniProt P28324-2 1-405); details: protein: recombinant; tags: N-terminal GST; dsDNA, one strand shown
# T9 sequence: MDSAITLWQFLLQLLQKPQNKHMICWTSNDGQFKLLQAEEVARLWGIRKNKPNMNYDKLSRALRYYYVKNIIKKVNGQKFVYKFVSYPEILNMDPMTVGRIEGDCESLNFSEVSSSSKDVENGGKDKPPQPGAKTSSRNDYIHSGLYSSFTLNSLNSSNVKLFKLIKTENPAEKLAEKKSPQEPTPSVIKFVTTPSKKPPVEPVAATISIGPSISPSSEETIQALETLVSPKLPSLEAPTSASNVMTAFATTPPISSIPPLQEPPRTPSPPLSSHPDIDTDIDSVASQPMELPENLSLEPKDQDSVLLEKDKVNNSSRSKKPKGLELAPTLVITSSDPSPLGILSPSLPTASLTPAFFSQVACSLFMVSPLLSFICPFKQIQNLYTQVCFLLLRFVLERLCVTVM
# In short: as §1
# ELF3 = molecular target: T10, ELF3 (Homo sapiens, UniProt P78545 1-371); details: protein: recombinant; tags: N-terminal GST; dsDNA, one strand shown
# T10 sequence: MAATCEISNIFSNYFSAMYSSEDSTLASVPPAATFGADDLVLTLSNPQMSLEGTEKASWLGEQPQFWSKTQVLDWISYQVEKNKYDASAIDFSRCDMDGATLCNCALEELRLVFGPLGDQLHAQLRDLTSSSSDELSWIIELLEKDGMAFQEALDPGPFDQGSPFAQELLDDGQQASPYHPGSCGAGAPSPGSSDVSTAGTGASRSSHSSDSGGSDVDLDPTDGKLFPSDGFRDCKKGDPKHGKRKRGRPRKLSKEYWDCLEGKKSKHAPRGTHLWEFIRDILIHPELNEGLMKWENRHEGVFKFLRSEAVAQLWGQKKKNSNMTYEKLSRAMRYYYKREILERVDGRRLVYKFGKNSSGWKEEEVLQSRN
# In short: as §1
# CRX = CRX (Homo sapiens, UniProt O43186 1-299); details: protein: recombinant; tags: N-terminal GST; dsDNA, one strand shown
# CRX, sequence (O43186 whole entry): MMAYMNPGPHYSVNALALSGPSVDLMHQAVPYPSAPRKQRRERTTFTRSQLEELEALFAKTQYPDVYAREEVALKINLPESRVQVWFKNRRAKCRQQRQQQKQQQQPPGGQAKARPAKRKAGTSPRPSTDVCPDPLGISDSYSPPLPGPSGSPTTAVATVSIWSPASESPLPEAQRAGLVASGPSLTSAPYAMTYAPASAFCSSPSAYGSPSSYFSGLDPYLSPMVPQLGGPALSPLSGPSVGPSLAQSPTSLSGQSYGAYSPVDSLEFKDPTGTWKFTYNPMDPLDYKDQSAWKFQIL
# In short: as §1
# ETV1 = ETV1 (Homo sapiens, UniProt P50549 1-477); details: protein: recombinant; tags: N-terminal GST; dsDNA, one strand shown
# ETV1, sequence (P50549 whole entry): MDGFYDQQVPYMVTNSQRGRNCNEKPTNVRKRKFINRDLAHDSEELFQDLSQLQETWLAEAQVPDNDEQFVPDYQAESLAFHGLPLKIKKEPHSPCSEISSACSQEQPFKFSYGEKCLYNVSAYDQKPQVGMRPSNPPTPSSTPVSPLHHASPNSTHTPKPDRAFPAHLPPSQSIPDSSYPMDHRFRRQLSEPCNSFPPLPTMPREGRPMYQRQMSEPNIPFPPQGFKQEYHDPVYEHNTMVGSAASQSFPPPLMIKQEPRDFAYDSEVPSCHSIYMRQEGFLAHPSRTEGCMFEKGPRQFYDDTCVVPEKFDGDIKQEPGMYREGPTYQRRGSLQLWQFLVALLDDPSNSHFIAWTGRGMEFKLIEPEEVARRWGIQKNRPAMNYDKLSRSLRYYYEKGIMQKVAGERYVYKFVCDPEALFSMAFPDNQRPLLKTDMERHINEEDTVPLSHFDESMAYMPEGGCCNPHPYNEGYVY
# In short: as §1
sequence,measurement,setting,value
ATACGC,binding signal,FLI1,"1.09 fold enrichment (6-mer frequency, TF over GST control)"
same,binding signal,ELK1,"1.14 fold enrichment (6-mer frequency, TF over GST control)"
same,binding signal,GABPA,"1.2 fold enrichment (6-mer frequency, TF over GST control)"
same,binding signal,ERG,"1.13 fold enrichment (6-mer frequency, TF over GST control)"
same,binding signal,ELF1,"1.17 fold enrichment (6-mer frequency, TF over GST control)"
same,binding signal,EHF,"1.11 fold enrichment (6-mer frequency, TF over GST control)"
same,binding signal,SPI1,"1.08 fold enrichment (6-mer frequency, TF over GST control)"
same,binding signal,SPIB,"1.19 fold enrichment (6-mer frequency, TF over GST control)"
same,binding signal,ELK3,"1.18 fold enrichment (6-mer frequency, TF over GST control)"
same,binding signal,FEV,"1.05 fold enrichment (6-mer frequency, TF over GST control)"
same,binding signal,ETV5,"1.13 fold enrichment (6-mer frequency, TF over GST control)"
same,binding signal,HSF1,"1.04 fold enrichment (6-mer frequency, TF over GST control)"
same,binding signal,SPIC,"1.08 fold enrichment (6-mer frequency, TF over GST control)"
same,binding signal,ELF4,"1.18 fold enrichment (6-mer frequency, TF over GST control)"
same,binding signal,ELK4,"1.08 fold enrichment (6-mer frequency, TF over GST control)"
same,binding signal,ELF3,"1.13 fold enrichment (6-mer frequency, TF over GST control)"
same,binding signal,CRX,"1.12 fold enrichment (6-mer frequency, TF over GST control)"
same,binding signal,ETV1,"1.18 fold enrichment (6-mer frequency, TF over GST control)"
